Measurements published in PubChem BioAssay AID651828 (ICCB-Longwood Screening Facility, Harvard Medical School, 2012).
The campaign covered roughly 20,000 compounds. About 25 (0.1%) were called active. The entries come from a sample that favours actives as a whole. Values without a mark were called inactive. No stated cut-off is given here; in the data, active means % bound below about 75%; inactive means the rest.

Each molecule was assayed against Nucleoprotein (Rift valley fever virus (strain ZH-548 M12)) (UniProt P21700) (assay: inhibitors of RVFV nucleoprotein–RNA binding, primary screen, biochemical, fluorescence polarization (AID 651828)). Conditions: RVFV N-RNA binding, stronger effect = lower value, concentration not given here.
Chain of Nucleoprotein (Rift valley fever virus (strain ZH-548 M12)) (P21700 whole entry, looked up): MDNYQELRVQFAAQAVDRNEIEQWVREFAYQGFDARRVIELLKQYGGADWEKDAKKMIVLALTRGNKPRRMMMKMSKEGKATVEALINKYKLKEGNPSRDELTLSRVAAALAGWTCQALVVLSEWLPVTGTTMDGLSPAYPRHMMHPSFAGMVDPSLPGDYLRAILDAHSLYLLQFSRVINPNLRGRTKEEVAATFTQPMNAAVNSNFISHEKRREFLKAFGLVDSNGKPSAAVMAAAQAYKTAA
`O=C(NCCSCc1ccco1)C1CCC1` gave a % bound of 98.2%. Molecule `OC1CCN(Cc2ccc[nH]2)CC1` has a % bound of 95%. Work on `CCc1ccc2[nH]c(=O)c(Cc3ccccc3)c(O)c2c1` yielded a % bound of 98.2%. In the case of `CNC(=S)N/N=C/c1cccnc1`, the % bound is reported as 96.3%. Work on `CC(C)Nc1ncccn1` yielded a % bound of 104%. `O=C(c1cccs1)c1coc2c1cc(O)c1ccccc12` gave a % bound of 94.6%. Molecule `CCOC(=O)Nc1sccc1C(N)=O` has a % bound of 96.8%. `Cc1nc2cc3nc(-c4cccs4)cnc3cc2n1C` was tested, and the % bound was 115%. `CSc1sc(C(=O)NC(=O)NCc2cccnc2)c(C)c1-c1ccon1` was tested, and the % bound was 93.2%. Molecule `O=c1[nH]c(NCCCN2CCOCC2)nnc1-c1ccccc1` has a % bound of 93.9%. `COc1cc(C2c3c(oc4ccccc4c3=O)C(=O)N2CCCOC(C)C)cc(Br)c1O` (stereo not given) gave a % bound of 97.6%. For `CCOC(=O)N1CCN(C(=S)Nc2ccc(Oc3ccccc3)cc2)CC1`, the % bound was 92.1%. `Cc1ccccc1C(=O)Nc1cccc(N(C)C)c1` gave a % bound of 99.1%. `Cc1nnsc1C(=O)Nc1ccc(C(N)=O)cc1` was tested, and the % bound was 96.7%. `Cc1c(C(=O)NCCN2CCOCC2)sc2nc(-c3ccc(F)cc3)cn12` gave a % bound of 97%. `CC(C)NC(=O)C(C)Oc1ccc(S(N)(=O)=O)cc1` (stereo not given) was tested, and the % bound was 96.3%. With `N#CCCSc1nccn1Cc1ccccc1` the % bound was 106%. Work on `O=C1c2ccc(-c3nc4ccccc4c(=O)o3)cc2C(=O)N1c1ccc2c(c1)OCO2` yielded a % bound of 90%. For `CC12CCC(O)CC1=CCC1C2CCC2(C)/C(=N/N)CCC12` (stereo not given), the % bound was 94%. With `O=C(CCC(=O)c1ccccc1)c1ccccc1` the % bound was 93.9%. `S=C(c1ccccn1)N1CCN(C(=S)c2ccccn2)CC1` was tested, and the % bound was 96.1%. In the case of `Cc1ccc2oc(C(=O)N(C)c3ccccc3)c(C)c2c1`, the % bound is reported as 97.6%. Molecule `O=S(=O)(c1ccccc1)N1CCn2cccc2C1c1ccccc1` (stereo not given) has a % bound of 99.1%. Work on `COC(=O)COc1cccc(NC(=O)Cc2cccs2)c1` yielded a % bound of 98.5%. Molecule `COc1ccc(-c2cc(-c3nnc(N)o3)no2)cc1OC` has a % bound of 92.5%.
